Reference: PubChem BioAssay (NCI)
Compounds without any hit were thinned out: in the full panel of roughly 79,000, 15% have a hit. Values without a mark were called inactive. Calls of active or inactive are those of the source. No stated cut-off is given here; in the data, active means growth inhibition above about 70%; inactive means the rest.

Legend:
[1] = NCI Yeast Anticancer Drug Screen. Data for the rad50 strain (AID 155);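 further: 0% = growth of vehicle-only cultures of the same strain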; conditions: S. cerevisiae rad50 strain growth inhibition; at 50.0 µM; hits give high values
Outline: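 Readout: growth inhibition relative to vehicle-treated cultures. Compound exposure was carried out in a genetically defined yeast strain deficient in DNA damage repair.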

[2] = NCI Yeast Anticancer Drug Screen. Data for the mec2-1 strain (AID 157); conditions: S. cerevisiae mec2-1 strain, at 50.0 µM, hits give high values
Outline: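 Growth inhibition is read against vehicle-treated controls after compound exposure of the mec2-1 yeast strain, which is defective in DNA damage repair or cell cycle control.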

[3] = NCI Yeast Anticancer Drug Screen. Data for the sgs1 mgt1 strain (AID 161);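 further: 0% = growth of cultures given vehicle only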; conditions: S. cerevisiae sgs1 mgt1 strain, at 50.0 µM, hits give high values
Outline: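 Percent growth inhibition was derived by comparing compound-exposed mutant yeast with vehicle-exposed cultures. The strain carries alterations in DNA damage repair.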

[4] = NCI Yeast Anticancer Drug Screen. Data for the cln2 rad14 strain (AID 165);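 further: 0% = growth equal to vehicle treated cultures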; conditions: S. cerevisiae cln2 rad14 strain, at 50.0 µM, hits give high values
Outline: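 Growth inhibition, relative to vehicle-treated controls, is the read-out. The test organism is a yeast strain with defined genetic alterations, cln2 rad14.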

[5] = NCI Yeast Anticancer Drug Screen. Data for the bub3 strain (AID 167); conditions: S. cerevisiae bub3 mutant strain, at 50.0 µM, hits give high values
Outline: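 Readout: yeast growth inhibition, expressed relative to vehicle-only wells. The test organism is a mutant strain from a panel with lesions in DNA repair or checkpoint genes.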

[6] = NCI Yeast Anticancer Drug Screen. Data for the mlh1 rad18 strain (AID 175); conditions: S. cerevisiae mlh1 rad18 strain growth inhibition; at 50.0 µM; hits give high values
Outline: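 Cells of a genetically altered yeast strain, deficient in DNA damage repair, were treated with compound. Their growth was then compared with that of vehicle-treated cultures to give inhibition.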

Row | SMILES | growth inhibition [1] | growth inhibition [2] | growth inhibition [3] | growth inhibition [4] | growth inhibition [5] | growth inhibition [6]
1 | Nc1nc(N)nc(COc2ccccc2Cl)n1 | 6.5% | 8.5% | 8.35% | 9.4% | 15.2% | 13.2%
2 | Oc1ccc(-c2ccc(O)cc2O)c(O)c1 | -1.45% | -20.9% | -1.85% | 7.45% | 0.35% | 14.2%
3 | Nc1ccc(C2SCC(=O)N2NS(=O)(=O)c2cccc(C(=O)O)c2)cc1 (configuration not stated) | -21.3% | -24.1% | 6.8% | 0.8% | -46.2% | -54.5%
4 | Cc1nc(-c2ccccc2)nc2c1nc(Cc1ccc(Cl)cc1)n2Nc1ccccc1 | 1.7% | -0.3% | 1.6% | -5.75% | -1.45% | 40.5%
5 | COc1ccc(C=Nc2ccc(C(=O)O)cc2)cc1 | 0.5% | 9.35% | 1.45% | -2.25% | 13.9% | -6.25%
6 | CCOC(=O)CCC(NC(=O)C(CCC(=O)OCC)NC(=O)C(Cc1ccc([N+](=O)[O-])cc1)NC(C)=O)C(=O)NNC(=O)OC(C)(C)C (configuration not stated) | -22.8% | -28.4% | -17% | -3.35% | -23.6% | -7.3%
7 | O=C1Cc2ccccc2C(=O)N1 | 23% | 22.3% | 27.3% | 7.4% | 4.8% | 16.4%
8 | COc1cc(-c2ccccc2)c(OC)cc1CCl | 4.05% | 2.95% | 17.8% | 6% | 13.7% | 20%
9 | OC1CCCCC2CC2C1O (configuration not stated) | 9.25% | -2.8% | 6.8% | -44.7% | 3.55% | -5.65%
10 | COc1ccc(C(=O)c2cc(S(=O)(=O)O)c(OC)cc2O)c(O)c1 | -32.8% | -35.4% | -31.2% | -1.6% | -13.4% | -21.9%
11 | CC(C)CCCC(C)C1CCC2C3CCC4CC5(C)C(CC4(C)C3CCC12C)C(=O)C5(Cl)Cl (configuration not stated) | 13.2% | -2.7% | -22.4% | 0% | -3.55% | -27.9%
12 | c1ccc(CSc2nn[nH]n2)cc1 | -5.3% | -8.1% | -0.8% | -9.65% | -2.45% | -4.95%
13 | Cc1cccc(-c2nnc(N)o2)c1[N+](=O)[O-] | -36% | -9.6% | -10.6% | 1.75% | -11.4% | -16.4%
14 | CCN(CC)c1ccc(C(C#N)(c2ccc(N(CC)Cc3cccc(S(=O)(=O)O)c3)cc2)c2ccc(N(CC)Cc3cccc(S(=O)(=O)O)c3)cc2)cc1 | -1% | 8.15% | 4.55% | -7.7% | -7.45% | 29.6%
15 | COc1cc2c(cc1OC)C(=O)C1(CO)COC(=O)C1C2 (configuration not stated) | -7.7% | -19% | -2.15% | -1.4% | -1% | 5.9%
16 | OCC[N+]1(CCO)CCOCC1 | 7.7% | -2.9% | -0.05% | -15.1% | 5.9% | 6.2%
17 | CCSCN1CCN(CSCC)CC1 | 1.35% | 1.15% | 3.5% | 27.5% | -11.9% | -5.05%
18 | CC=C1C(C(=O)O)C1C(=O)O (configuration not stated) | 16.9% | 20.8% | -5.2% | -23.2% | 15.3% | -4.4%
19 | Clc1cc(Cl)c(SSc2cc(Cl)c(Cl)cc2Cl)cc1Cl | -11.6% | 1.15% | -18.1% | -71.5% | 0.75% | -22.6%

Row | SMILES | growth inhibition [1] | growth inhibition [2] | growth inhibition [3] | growth inhibition [4] | growth inhibition [5] | growth inhibition [6]
20 | Brc1ccccc1-c1nc2ccccc2[nH]1 | 4.1% | -4.4% | 4% | -63% | -6.1% | -2.55%
21 | Fc1ccc2cc3cccc[n+]3cc2c1 | 27.1% | 7.05% | 32.4% | 14.4% | 10.1% | 2.35%
22 | Cc1cccc(C(C)(O)c2cnc(C)n2Cc2ccccc2)c1 (configuration not stated) | 5.1% | 14.2% | 10.8% | 18.8% | 9.35% | 15.2%
23 | Cc1ccc(C)c(NC(=O)Oc2ccc(Cl)cc2Cc2ccccc2)c1 | 5.35% | -3.5% | 0.05% | 11.8% | 8.2% | 7.1%
24 | CC(C)CNN(CC(C)C)C(N)=O | -32.7% | -25% | -19.8% | -24.7% | -25.6% | -20.1%
25 | CC(C)(C)c1ccc2c(c1)CNCCNCCNCc1cc(C(C)(C)C)ccc1OCC1(CO2)COc2ccc(C(C)(C)C)cc2CNCCNCCNCc2cc(C(C)(C)C)ccc2OC1 | 91% (active) | 93% (active) | 92% (active) | 91.2% (active) | 92.2% (active) | 89.8% (active)
26 | CS/C(=C\c1ccc2ccccc2[n+]1C)N1CCN(CCCO)CC1 | 23.4% | 10% | 9.95% | -20.6% | -7.4% | 38.1%
27 | CCCCCCCC/C=C/CCCCCCCC(=O)N(CCOC(=O)C(C)(C)C)CCOC(=O)C(C)(C)C | 37.5% | 9.5% | 25.6% | 24.2% | -2.45% | 39.2%
28 | COc1ccc(C2c3cc4c(cc3OC(C)(OC)C2C)OCO4)cc1 (configuration not stated) | -33.5% | -6.8% | -3.25% | -14.8% | 19.8% | 14.7%
29 | FC1(F)ON2CCc3ccccc3C2[C@H]1c1ccccc1 (some centres not stated) | 13.3% | 14.7% | 10.2% | 10% | 22.4% | -50%
30 | Cc1cc2cc(Cl)ccc2nc1C(=O)c1ccccc1 | -5.75% | -24.4% | -3.3% | 17.7% | -6.65% | -18.7%
31 | C/C(CC(=O)NC1=CC=C(NC(=O)C/C(C)=N\Nc2ccccc2)CC1)=N/Nc1ccccc1 | 8.65% | 12% | -18.8% | -9.35% | -0.1% | 13.7%
32 | Cc1[nH]n(-c2ccccc2)c(=O)c1/C=N\C(N)=S | -37% | -37.9% | -34.1% | -50.9% | -48% | -25.1%
33 | O=C(NCc1ccccc1)C1CCN(Cc2c[nH]c3ccccc23)CC1 | -0.3% | -4.4% | 3.15% | 16.5% | 1.7% | 28.7%
34 | c1ccc2c(c1)C(=Nc1ccc(N=C3c4ccccc4-c4ccccc43)cc1)c1ccccc1-2 | 1.8% | -0.55% | -5.7% | -1% | -27.4% | -20.6%
35 | CCCCCCCCCCCCCCCCCC1=NCC(C)O1 (configuration not stated) | 4.6% | -14% | -0.35% | 19.6% | 13.3% | -10.1%
36 | C(CCN1CN(CCCCN2CCOCC2)CN(CCCCN2CCOCC2)C1)CN1CCOCC1 | 12.8% | 4.75% | 10.4% | -5.5% | -1.75% | 29.6%
37 | O=[N+]([O-])c1cccc(CO)c1 | -9.75% | 17.1% | -1.15% | 8.6% | -7.35% | -5.7%
